Most compounds without a hit are left out; they make up all but 8.2% or so of the library.
KB-V1 MDR tox = qHTS assay for MDR1-selective chemotherapeutics: Primary screen using the drug-selected MDR subline cells KB-V1. KB-V1 MDR cells viability, CellTiter-Glo, 72 h. Potency, µM (top dose mostly 46.1 µM), most hits filed as cytotoxic. 400,000 tested, 3.4% active. AID 1347076, 2019; further: on the % scale 0 is the no-effect control and ±100 the full control effect; nearly all actives have a fitted effect of over 60% in size
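Cells of the MDR subline KB-V1 are plated, dosed with compound at multiple concentrations, and incubated 72 h at 37 degrees C; CellTiter-Glo is then added and luminescence read after 10 min.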
MCF10A rerep = A quantitative high throughput screen for small molecules that induce DNA re-replication in MCF 10a normal breast cells; MCF 10A DNA re-replication, Hoechst nuclear intensity, 48 h; Potency, µM (titrated, usually from 46.1 µM), without a hit: at the top dose activity, positive = re-replication, hits mostly activators; 350,000 tested, 2.9% active; AID 624296, 2012; further: % of control where 0% means no effect; nearly all actives have a fitted effect of over 50% in size
KB-3-1 cytotox = qHTS assay for MDR1-selective chemotherapeutics: Primary screen using the parental adenocarcinoma cell KB-3-1; KB-3-1 viability, CellTiter-Glo ATP luminescence, 72 h; Potency, µM (titrated, usually from 46.1 µM), usual class: cytotoxic; 400,000 tested, 1.4% active; further: on the % scale 0 is the no-effect control and ±100 the full control effect; nearly all actives have a fitted effect of over 60% in size
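Luminescent ATP read-out (CellTiter-Glo) measures survival of drug-naive KB-3-1 cells after 72 h compound exposure at 37 °C. Titration series was screened from lowest to highest concentration, with DMSO vehicle plates as background controls.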
ELG1 DNA repair = qHTS screen for small molecules that inhibit ELG1-dependent DNA repair in human embryonic kidney (HEK293T) cells expressing luciferase-tagged ELG1. AID 504467, 2011. Potency, µM (doses to about 46.1 µM), for the others: top-dose activity change, negative = inhibition, usual class: inhibitors. 330,000 tested, 2.3% active. HEK293T ELG1-luciferase reporter, luminescence, 16 h; DNA damage induced by 5-fluorouridine; further: on the % scale 0 is the no-effect control and ±100 the full control effect; nearly all actives have a fitted effect of over 55% in size
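5-Fluorouridine DNA damage + compound/DMSO, 2,000 cells/well, 16 h, 37 °C/5% CO2. ONE-Glo, 30 min RT, luminescence. Readout = decrease in reporter signal.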
SW480 rerep = A quantitative high throughput screen for small molecules that induce DNA re-replication in SW480 colon adenocarcinoma cells | SW480 DNA re-replication, Hoechst DNA content imaging, 48 h | Potency, µM (series often up to 46.1 µM), without a hit: at the highest dose re-replication activation, hits mostly activators | 340,000 tested, 1.8% active; further: % of control where 0% means no effect; nearly all actives have a fitted effect of over 55% in size
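First, 250 cells per well were seeded. Next, compound or vehicle (23 nL) was pinned in, plates sat 48 hr at 37 C. Finally Hoechst was added for 40 min before fluorescence scanning.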
Starred values were filed as active, the others as inactive; i = inactive; u = inconclusive; x = no result given; [ ] = dose if it differs, or a comment. The call rests on the fitted dose curve; in most records, active means well fitted curve in the direction sought with a large enough effect; inconclusive means small, poorly fitted or top-dose-only effect, or another doubt; inactive means no such curve, though single readings can be large; an effect the other way counts as inactive or inconclusive. Potency means the concentration at half of the fitted maximal effect.

SMILES	KB-V1 MDR tox	MCF10A rerep	KB-3-1 cytotox	ELG1 DNA repair	SW480 rerep
Cc1cccc(NC(=O)c2nc[nH]c2C(=O)N[C@@H](CC(C)C)C(=O)OC(C)(C)C)c1	u	u	11.6µM*	u	27.7%[9.22 µM]
Cc1ccc(NC(=O)CNC(=O)CN2C(=O)c3ccccc3C2=O)cc1	i	x	i	x	x
O=C(NCCc1ccccc1)c1nnc(Cc2cccc(F)c2)o1	i	x	i	x	x
O=C(CSc1nnc(-c2ccccc2F)n1C1CC1)N1CCCC1	i	x	i	x	x
CCC(=O)N(CCc1ccccc1)Cc1cc2cc3c(cc2[nH]c1=O)OCO3	u	-0.6%	i	-8.6%	u
C=CS(=O)(=O)N(Cc1ccccc1)[C@H](CO)CC(C)C	i	9.1%	u	x	7.6%
CC1(C)CC(=O)c2cc(OCC(=O)N3CCCCCC3)ccc2O1	18.4µM*	9.1%	i	u	-12.1%
COc1ccc(CCNC(=O)c2nc(-c3cccs3)no2)cc1OC	u	14.9%	i	9.2µM*	0.0%
CC(C)Cn1c(N)c(C(=O)COC(=O)c2ccccc2C(=O)c2ccccc2)c(=O)n(C)c1=O	i	u	u	16.4µM*	4.4%
Cc1cc(C)c(NC(=O)CN2C(=O)C3(SCC(=O)N3c3ccc(F)cc3)c3ccccc32)c(C)c1 (centres undefined)	14.6µM*	x	i	x	x
COc1ccc(-c2cc(C#N)nc(N3CCN(C)CC3)n2)cc1	i	u	i	u	-14.3%
O=C(COC(=O)c1ccc(C(F)(F)F)cc1)Nc1cccc(S(=O)(=O)N2CCCCC2)c1	i	0.3%	i	9.0%	13.1%
O=C(/C=C/c1cccs1)Nc1cccc(NC(=O)/C=C/c2cccs2)n1	23.1µM*	18.4µM*	23.1µM*	16.4µM*	-0.7%
O=C(Nc1nc2c(s1)CCCC2)c1cc(-c2ccccc2)nc2ccccc12	13µM*	7.9%	i	-10.2%	x
Cc1nc(C(=O)NCCC(C)C)sc1C1(C)CC(c2ccccc2)=NO1 (centres undefined)	i	-1.1%	i	13µM*	u
CC1=C(C(=O)N(C(C)C)C(C)C)CC(CC(=O)NCCc2ccccn2)C(=O)N1CCC1=CCCCC1 (centres undefined)	i	x	20.6µM*	x	x
Cc1ccc2[nH]c3c(c2c1)CCNC3=O	5.8µM*	0.1%	u	u	-12.6%
O=C(O)Cc1ccc(NS(=O)(=O)c2ccc3c(c2)OCCO3)cc1	u	x	i	x	x
CCOC(=O)c1ccc(Cl)c(NC(=O)c2ccc(-c3ccccc3)cc2)c1	i	3.66µM*	u	8.1%	-1.4%
COc1ccc(O)c(/C=C2/SC(=S)N(Cc3ccccc3)C2=O)c1	u	13µM*	u	-3.0%	15.3%
CCOC(=O)N1CCN(Cc2nc3cc(NC(=O)CC(C)C)ccc3n2CC)CC1	i	u	u	u	u
O=C(c1ccco1)N1CCN(c2nc3ccccc3c(=O)n2-c2ccccc2)CC1	i	11.7%	i	20.6µM*	4.8%
Cc1cccc(C(=O)NC2(C(F)(F)F)N=C(c3ccccc3)N(Cc3ccccc3)C2=O)c1 (centres undefined)	i	x	i	x	x
O=C(CSc1nnc(CNc2ccc(F)cc2)o1)N1c2ccccc2Sc2ccccc21	3.26µM*	9.7%	u	u	-2.2%
COc1ccc(C(OC(=O)c2c(C)noc2C)C(=O)NC2CCCC2)cc1 (centres undefined)	5.17µM*	-6.1%	i	24.0%	-9.5%
SMILES	KB-V1 MDR tox	MCF10A rerep	KB-3-1 cytotox	ELG1 DNA repair	SW480 rerep
CCOc1ccc(NC(=O)CCS(=O)(=O)c2ccc(Br)s2)cc1	i	x	i	x	x
COCCn1c(SCC(=O)c2ccc(C)cc2C)nc2cc(C(=O)NC3CCCC3)ccc2c1=O	i	x	i	x	x
COc1cc(C#Cc2c(-c3cncn3C)n(C)c3ccc(-c4ccc(OC)c(OC)c4)cc23)cc(OC)c1	i	-0.6%	u	7.3µM*	-1.8%
COc1ccc(C(C)(O)c2nc(-c3cccc(NC(C)=O)c3)cs2)cc1 (centres undefined)	u	x	i	x	x
CN1C(=O)C(O)(C2COC(C)(C)CC2=O)c2cc(Br)ccc21 (centres undefined)	u	u	20.6µM*	9.4%	u
CCNS(=O)(=O)c1ccc(CCC(=O)NC2CCCC2)cc1	i	10.0%	i	-0.2%	5.3%
CCCCSCCCNC(=O)CN1C(=O)COc2ccc(S(=O)(=O)N3CCC(C)CC3)cc21	u	x	i	x	x
CCOC(=O)C1=C(CSCC(=O)OC)NC(=O)NC1c1cc(C)ccc1C (centres undefined)	i	-6.7%	i	8.1%	-11.3%
CSc1nc(N2CCOCC2)c2c(c1C#N)CC(C)(C)OC2	9.2µM*	3.9%	u	u	-7.7%
OC[C@@H]1CN(Cc2cccnc2)C[C@H](n2cnc3c(NC4CCCC4)ncnc32)O1	i	x	i	x	x
CC1(C)Cc2nc3oc4c(N5CCOCC5)ncnc4c3cc2CO1	u	11.9%	i	-2.9%	-9.0%
COc1ccc(/C=C/C(=O)c2cc(F)ccc2OC(=O)c2ccc(OC)c(OC)c2)cc1OC	i	u	i	14.6µM*	-702.9%
Cc1ccc(Nc2nc(C)nc3c2oc2ccccc23)cc1	u	u	i	u	-5.8%
Cc1ccc(Cl)cc1N(C)C(=O)Cn1ncc2c([nH]c3ccccc32)c1=O	i	u	i	-3.3%	20.6µM*
Cc1ccc(OCc2ccc(C(=O)NN)o2)c([N+](=O)[O-])c1	i	-3.0%	i	-7.6%	u
CCC(C)C(=O)C(=O)N1CCC(n2nccc2NC(=O)CCOc2ccccc2)CC1 (centres undefined)	i	x	i	x	x
O=C(CN(c1ccccc1F)S(=O)(=O)c1ccccc1)Nc1ccccc1C(=O)N1CCOCC1	i	u	i	5.4%	-0.5%
O=C(Nc1ccc(-c2nc3ccccc3[nH]2)cc1)c1ccccc1NS(=O)(=O)c1ccc(F)cc1	i	18.4µM*	i	2.2%	u
O=C(CCC1CCCN(C(=O)c2ccccc2Cl)C1)N1CCN(c2ccccn2)CC1 (centres undefined)	14.6µM*	4.9%	u	u	2.1%
